Reference: PubChem BioAssay (Tox21)
Results filed as inconclusive are left out. Values without a mark were called inactive. Active and inactive are the calls of the source. The call rests on the fitted dose curve; in most records, active means well fitted activation curve with a large enough effect in the signal ratio in the repeat runs, with a control signal flat (not every such curve was filed as active); inconclusive means weak or mixed curves; inactive means flat fitted curve, though single readings scatter; the % refers to the signal ratio.

assay: qHTS assay for small molecule activators of the heat shock response signaling pathway (AID 743210); conditions: HeLa HSE-bla reporter, beta-lactamase ratio, 5 h; series mostly up to 62.6 µM; activation: at the top concentration
From the text: U.S. Tox21 Program National Center for Advancing Translational Sciences [NCATS] NIH Chemical Genomics Center [NCGC] U.S. Environmental Protection Agency [EPA] National Institutes of Environmental Health Sciences [NIEHS] National Toxicology Program [NTP] U.S. Food and Drug Administration [FDA] Tox21 Assay Overview: Various chemicals, environmental and physiological stress conditions may lead to the activation of heat shock response/ unfolded protein response (HSR/UPR). There are three heat shock transcription factors (HSFs) (HSF-1, -2, and -4) mediating transcriptional regulation of the human HSR. To identify the compounds that activate HSR signaling, HSE-bla HeLa cell line (Invitrogen, Carlsbad, CA, USA) containing a beta-lactamase reporter gene under the control of the heat shock response elements was used to screen the Tox21 10K compound library.
Tox21 Assay Protocol Summary: The CellSensor HSE-bla HeLa cells (Invitrogen, Carlsbad, CA, USA) were dispensed at 1500 cells/6uL/well into 1536-well black wall/clear bottom plates using a Multidrop combi (Thermo Fisher Scientific, Waltham, MA) dispenser. After the assay plates were incubated at 37 C and 5% CO2 overnight, 23 nL of compounds dissolved in DMSO, positive controls or DMSO only was transferred to the assay plate by a Pintool station (Kalypsys, San Diego, CA). The plates were incubated at 37 C for 5 h. After 1 uL of LiveBLAzerTM B/G FRET substrate was added using a Flying Reagent Dispenser (Beckman Coulter, Indianapolis, IN, USA), the plates were incubated at room temperature for 2.5 h, and fluorescence intensity was measured by an Envision plate reader (PerkinElmer, Shelton, CT).
On the % scale 0 is the no-effect control and ±100 the full control effect.

Compound	outcome	activation
CCN(CC)C(=O)c1cccc(C)c1	inactive	–
COc1ccc(OC(F)(F)F)cc1CN[C@H]1CCCN[C@H]1c1ccccc1	–	0.524%
CCCCCCCC(=O)OCC(COC(=O)CCCCCCC)OC(=O)CCCCCCC	inactive	–
CN(C)C(=O)Nc1ccc(Cl)c(Cl)c1	inactive	–
OC[C@H]1O[C@H](O[C@]2(CCl)O[C@H](CCl)[C@@H](O)[C@@H]2O)[C@H](O)[C@@H](O)[C@H]1Cl	inactive	–
CCCCC1(COC(=O)CCC(=O)O)C(=O)N(c2ccccc2)N(c2ccccc2)C1=O	inactive	–
O=S1(=O)OC(c2ccc(O)cc2)(c2ccc(O)cc2)c2ccccc21	inactive	–
CS(=O)(=O)OCCCCOS(C)(=O)=O	inactive	–
Cn1c(=O)c2c(ncn2C)n(C)c1=O	inactive	–
CC(C)C(=O)Nc1ccc([N+](=O)[O-])c(C(F)(F)F)c1	inactive	–
CCOC(N)=O	inactive	–
NC1CCCCC1	inactive	–
Cc1cc(C)nc(NS(=O)(=O)c2ccc(N)cc2)n1	inactive	–
CN(C)CCOC(C)(c1ccccc1)c1ccccn1 (stereo not given)	inactive	–
Cc1cccc(C)c1	inactive	–
Nc1c2c(nc3ccccc13)CCCC2	inactive	–
O=C1c2c(O)cccc2Cc2cccc(O)c21	inactive	–
NS(=O)(=O)O	inactive	–
NC(=O)c1cccnc1	inactive	–
CCCCC(CC)C(=O)O (stereo not given)	inactive	–

Compound	outcome	activation
CC12CCC(CC1)C(C)(C)O2	inactive	–
Cc1cn([C@H]2C=C[C@@H](CO)O2)c(=O)[nH]c1=O	inactive	–
Nc1c(N=Nc2ccc(-c3ccc(N=Nc4cc(S(=O)(=O)O)c5ccccc5c4N)cc3)cc2)cc(S(=O)(=O)O)c2ccccc12	–	0.181%
COc1ccc2cc(S(=O)(=O)N[C@H](CC(=O)N[C@H](Cc3ccc(CN4[C@H](C)CCC[C@@H]4C)cc3)C(=O)N(C)C(C)C)c3ccc4c(c3)OCO4)ccc2c1	–	3.32%
C1=CC2C3C=CC(C3)C2C1 (stereo not given)	–	-3.6% [at 81.1 µM]
Nc1ccc(O)c([N+](=O)[O-])c1	–	6.58% [at 81.1 µM]
C=C(C)C(=O)OCC(C)O (stereo not given)	inactive	–
C=CCc1ccc(O)c(OC)c1	inactive	–
CCOc1ccc(NC(C)=O)cc1	inactive	–
NS(=O)(=O)c1cc2c(cc1Cl)NCNS2(=O)=O	inactive	–
C/C=C/C=C/C(=O)O	inactive	–
NC(=O)n1c(O)c(C(=O)c2cccs2)c2cc(Cl)ccc21	–	0.146%
NC(CO)(CO)CO	inactive	–
CCCc1cc(=O)[nH]c(=S)[nH]1	inactive	–
CCCC[P+](CCCC)(CCCC)CCCC	inactive	–
O=C(Nc1ncc([N+](=O)[O-])s1)c1cccs1	–	-0.3%
CN(C)CCOC(c1ccccc1)c1ccccc1	inactive	–
CNNCc1ccc(C(=O)NC(C)C)cc1	inactive	–
Nc1ccc([N+](=O)[O-])cc1O	–	1.68% [at 81.1 µM]
COc1ccc(CN(CCN(C)C)c2ccccn2)cc1	inactive	–
